Screening data deposited in PubChem BioAssay by several laboratories.
Shown are actives, neighbours in structure and some others; about 1.8% of the full set was active somewhere.
Bfl-1 A1 inh: inhibitors of the anti-apoptotic protein A1, read as caspase activation; MEF A1-2A-BIM cells, Caspase-Glo 3/7 luminescence, 3 h; percent of clofoctol response, vehicle zero; caspase activation, % (concentration not given with the values); actives 0.066% (n = 330,000);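 active means over half of replicate activation scores above 10%, or exactly half above 10 with the replicate mean above 10; inconclusive means replicate mean below 10 yet half the replicates above 10; inactive means over half of replicates below 10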
ARNT TACC3 PPI: disrupts binding between human ARNT and TACC3; Q9Y6A5; AlphaScreen His-ARNT PAS-B/GST-TACC3 binding, luminescence; TACC3 fragment carries E629A point mutation; inhibition, % at 9.99 µM; actives 0.66% (n = 390,000); AID 623870;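 active means mean inhibition of replicates at least 50% and at least half of replicates each reaching 50%; inconclusive means half or more replicates reach 50% but mean below 50%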
aDG glyco up: alpha-DG glycosylation activation. Pro5-aDG cells, alpha-DG glycosylation AlphaScreen (IIH6); 0% Pro5, 100% B10-LARGE cell signal. activation, % at 10 µM. actives 0.22% (n = 360,000). AID 624168;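 active means activation of at least 8% versus controls, or a plate z-score of at least 8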;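 further: Pro5 are CHO cells carrying HIG-tagged alpha-DG that lacks glycosylation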
AI-2 QS modul: modulators of Vibrio harveyi AI-2 quorum sensing system; AID 2094; activity change, % at 7.5 µM; actives 0.4% (n = 300,000); Vibrio harveyi JMH597 AI-2 luminescence/OD600 ratio, 9 h; active compounds read low; strain lacks LuxN and CqsS sensors; 0 = neutral-control median; in the data active means activity change below about -75%, passing the limit was not always enough; inconclusive means no clear call, values can overlap the other calls;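 further: luminescence divided by OD600 gain over 9 h not by final OD600 alone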
Mot1-301 SUMO: blocks SUMOylation pathway, rescuing yeast Mot1-301 growth | growth rescue, % at 18.8 µM | AID 2716 | actives 1% (n = 320,000) | S. cerevisiae Mot1-301 growth rescue, ATP luminescence, 38.5C; percent above DMSO median, 100 means doubled;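 active means every valid replicate shows activation above 250% relative to neutral control wells; inactive means the rest, any valid replicate at or below 250%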
JMH597 growth rt: retest: blocks Vibrio harveyi JMH597 growth | growth inhibition, % at 7.5 µM | AID 2726 | OD600 absorbance, 9 h; lacks LuxN and CqsS sensors | shares compounds with AI-2 QS modul | actives 1% (n = 750);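 active means every replicate shows growth inhibition above 50%; inconclusive means at least half, but not all, replicates pass that cutoff; inactive means fewer than half of replicates pass it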
BB721 const-QS lum: retest counter-screen: luminescence loss in constitutive-on quorum sensing strain BB721. shares compounds with AI-2 QS modul. Vibrio harveyi BB721 luminescence, 9 h. inhibition, % at 7.5 µM. actives 95% (n = 750);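 active means inhibition above about 80% in every replicate, not just on average, limit read from the data; inconclusive means at least half of replicates past the limit, but not all; inactive means fewer than half of replicates past the limit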
BB721 growth: retest Vibrio harveyi BB721 growth inhibition. AID 2728. actives 3% (n = 750). OD600 absorbance, 9 h. shares compounds with AI-2 QS modul. growth inhibition, % at 7.5 µM;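 active means every replicate shows growth inhibition above 50%; inconclusive means at least half but not all replicates above 50% inhibition; inactive means under half of replicates above 50% inhibition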
AI-2 QS JMH597: Vibrio harveyi AI-2 signaling luminescence modulation – JMH597 strain, confirmation. shares compounds with AI-2 QS modul. inhibition, % at 7.5 µM. actives 97% (n = 750). Vibrio harveyi JMH597 AI-2 quorum sensing luminescence, 9 h; luxN and CqsS knockout, AI-2 only;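 active means every replicate shows more than 75% inhibition of signal versus neutral control wells; inconclusive means half to three quarters of replicates exceed 75% inhibition; inactive means fewer than half of replicates exceed 75% inhibition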
Hits are given with their value; n = inactive; u = inconclusive; x = not tested or not shown.

SMILES	Bfl-1 A1 inh	ARNT TACC3 PPI	aDG glyco up	AI-2 QS modul	Mot1-301 SUMO	JMH597 growth rt	BB721 const-QS lum	BB721 growth	AI-2 QS JMH597
O=C(CN1C(=O)c2ccccc2C1=O)Nc1cccc(Cl)c1	n	n	n	-93	n	n	99	n	99
NS(=O)(=O)c1ccc(NC(=O)COC(=O)c2ccc(Cl)cc2[N+](=O)[O-])cc1	n	n	n	n	n	x	x	x	x
N#Cc1ccc(S(=O)(=O)NCC(=O)OCC(=O)N2CCCC2=O)cc1	n	n	n	n	n	x	x	x	x
Cc1ccc(SCc2nc(-c3cccnc3)no2)cc1	n	x	n	u	n	n	95.9	n	96.8
CC(C)(C)C(=O)Nc1ccc(NC(=O)C(C)(C)C)cc1	n	n	n	n	n	x	x	x	x
CS(=O)(=O)N1CCN(c2ccc(NC(=O)C(c3ccccc3)c3ccccc3)cc2)CC1	n	n	n	n	n	x	x	x	x
Cc1noc(C)c1S(=O)(=O)N(C)C[C@@H]1Oc2c(NC(=O)c3cnccn3)cccc2C(=O)N([C@H](C)CO)C[C@@H]1C	x	n	x	x	x	x	x	x	x
CCc1nnc(NC(=O)CSc2ccc(-c3ccccc3OC)nn2)s1	n	n	n	-87	n	n	98	n	99
CCN(c1ccc(NC(=O)CN2C(=O)NC3(CCOc4ccccc43)C2=O)cc1)C(C)C (stereo unspecified)	n	n	n	-82	n	n	u	n	90
Cc1ccc(NC(=O)CCC(=O)c2cccs2)c(O)c1	n	n	n	-82	n	n	93	n	95
COC(=O)N/N=C/c1ccc(Oc2ccccc2)cc1	n	n	n	-85.3	n	n	94.7	n	95.5
Cc1cc(C)cc(NC(=O)CN2C(=O)NC(C)(c3ccccc3)C2=O)c1 (stereo unspecified)	n	n	n	-83.0	n	n	86.5	n	91.6
COc1ccc(CNC(=O)NC2CCCCC2)cc1	n	n	n	-87.4	n	n	92.5	n	94.7
c1ccc(CSc2nnc(-c3cccs3)o2)cc1	n	n	n	-90	n	n	97	n	98
O=C(CNc1ccc(Br)cc1)c1ccc(O)cc1	n	n	n	-82	n	n	90	n	93
CCOC(=O)COc1ccc2c(=O)c(-c3ccc(OC)c(OC)c3)c(C(=O)OCC)oc2c1	n	n	n	n	n	x	x	x	x
c1ccc(NCCCNc2ccccc2)cc1	n	n	n	-80.8	n	n	93.1	n	92.6
O=C(CN1C(=O)c2ccccc2C1=O)Nc1cccc(S(=O)(=O)Nc2ccccc2Cl)c1	n	n	n	-83	n	n	90	n	93
CC1SC(C)C(=O)N(CC(=O)Nc2ccc([N+](=O)[O-])cc2)C1=O (stereo unspecified)	n	n	n	-93.9	n	n	98.8	n	99.2
CCc1ccc(NC(=O)CCc2ccc(CC)o2)cc1	n	n	n	u	n	n	n	n	88
COc1cc(C(=O)Nc2nnc(SCC(=O)NCC3CCCO3)s2)cc(OC)c1OC (stereo unspecified)	n	n	n	n	n	x	x	x	x
O=C(O)CC(=O)Nc1cc(Cl)ccc1O	n	n	n	n	n	x	x	x	x
Cc1ccccc1C(=O)OC(C)CN1CCOCC1 (stereo unspecified)	n	n	n	n	n	x	x	x	x
CCCCC(=O)NC(=S)Nc1ccc(S(=O)(=O)N2CCCC2)cc1	n	n	n	-84	x	n	86	n	92
O=C(CSc1ncc(-c2ccccc2)[nH]1)Nc1ccccc1	n	n	n	-82	n	n	93	n	94
SMILES	Bfl-1 A1 inh	ARNT TACC3 PPI	aDG glyco up	AI-2 QS modul	Mot1-301 SUMO	JMH597 growth rt	BB721 const-QS lum	BB721 growth	AI-2 QS JMH597
CSc1ccc(Cl)c(C(=O)Nc2ccc(OCC(N)=O)cc2)c1	n	n	n	u	n	n	n	n	n
CC1(c2ccccc2)NC(=O)N(CC(=O)Nc2ccc([N+](=O)[O-])cc2)C1=O (stereo unspecified)	n	n	n	-88.9	n	n	96.5	n	97.6
CCOC(=O)c1cccc(NC(=S)NCc2ccc(C)cc2)c1	n	n	n	-85.1	n	n	88.6	n	90.8
CC(=O)c1cccc(NC(=S)NCc2ccccc2)c1	n	n	n	n	n	x	x	x	x
COc1ccc(Cl)cc1S(=O)(=O)N1CCCC1=O	n	n	n	n	n	x	x	x	x
COc1ccccc1S(=O)(=O)Cc1ccc(C(=O)NCC2CCCO2)o1 (stereo unspecified)	n	n	n	n	n	x	x	x	x
O=C(CN1C(=O)NC2(CCOc3ccccc32)C1=O)Nc1ccc(F)c(F)c1F (stereo unspecified)	n	n	n	-79	n	n	87	n	91
Cc1cc(C(=O)OCC(=O)Nc2ccc(S(=O)(=O)N3CCOCC3)cc2)c(C)o1	n	n	n	-91	n	n	98	n	98
COc1ccc(C2(C)NC(=O)N(CC(=O)Nc3ccc(S(=O)(=O)N4CCCC4)cc3)C2=O)cc1 (stereo unspecified)	n	n	n	-90.0	n	n	88.9	n	94.0
COc1ccccc1NC(=O)Nc1nc(C(N)Cc2ccc(Cl)cc2)cs1 (stereo unspecified)	x	x	n	x	x	x	x	x	x
CC(=O)N1[C@@H]2c3ccc(-c4cccnc4)c(=O)n3C[C@H]1[C@H](CO)[C@H]2C(=O)NC1Cc2ccccc2C1	x	n	x	x	x	x	x	x	x
COc1ccc(NC(=O)Cn2nnc(C(=O)NCCc3ccccc3)c2N)cc1	n	n	n	n	n	x	x	x	x
Cc1ccc2nc(/C(C#N)=C\c3ccc(N4CCCCC4)c([N+](=O)[O-])c3)[nH]c2c1	n	n	n	n	n	x	x	x	x
Cc1ccc(CNc2ccc3c(c2)ncn3C)cc1	n	n	n	-82	n	n	91	n	95
CCOC(=O)Nc1ccc(Oc2ccccc2)cc1	n	n	n	-94.9	n	n	99.3	n	99.4
CCNC(=O)CN1C(=O)NC2(CCOc3ccccc32)C1=O (stereo unspecified)	n	n	n	n	n	x	x	x	x
O=C(Nc1ccc(C(=O)N2CCCCC2)cc1)c1ccccc1	x	n	n	x	x	x	x	x	x
O=C(O)c1ccccc1NC(=O)C(Cc1ccccc1)N1C(=O)c2ccccc2C1=O (stereo unspecified)	n	n	n	n	n	x	x	x	x
CC(C)COc1ccc(/C(=N/O)c2ccccc2)cc1	n	n	n	-85	n	n	94	n	95
COc1ccc2c(c1)Sc1ccccc1N2	x	n	n	n	x	x	x	x	x
O=c1cc(-c2ccc([N+](=O)[O-])cc2)nc2cc(-c3ccc(Cl)cc3)[nH]n12	n	x	x	x	n	x	x	x	x
